{"source": "PubChem BioAssay (NCI)", "note": "Compounds without any hit were thinned out: in the full panel of roughly 83,000, 20% have a hit.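 The test compound was applied at a single concentration to cells in 96-well plates for 48 hours, and percent growth was recorded.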 Activity calls are given as the source filed them.", "data": [{"test_system": "HOP-92 NSCLC", "assay": "NCI-60 one-dose screen, 48 h (100 = growth as untreated, 0 = no growth, -100 = all killed)", "conditions": "10 µM unless noted", "procedure": "Growth inhibition of the HOP-92 human Non-Small Cell Lung tumor cell line is measured as a screen for anti-cancer activity. Cells are grown in 96 well plates and exposed to the test compound for 48 hours. Compounds are tested at a single concentration, which is 10^-5 M for most compounds. The reported endpoint is percent growth (GI% or GIPRCNT), where numbers from 0 - 100% represent growth inhibition, and numbers from -100% - 0 represent cell death. For example, a value of 40 represents 60% growth inhibition. A value of 0 means no net growth occurred over the course of the experiment. A value of -40 indicates 40% of cells at the beginning of the experiment died by the end of the experiment. A value of -100 means all cells are dead at the end of the experiment.\nNCI-60 Human Tumor Cell Lines Screen was performed using the standard one-dose NCI protocol, which is described in more detail at https://dtp.cancer.gov/discovery_development/nci-60/default.htm.\nCompounds with GIPRCNT values below 10 were considered active. Activity score was based on GIPRCNT using the following formula: […]\nScore is 0 for GIPRCNT values of 100 or above, 50 for GIPRCNT values of 0, and 100 for GIPRCNT values of -100.", "values": [{"compound": "CNC(=O)c1cc(Oc2ccc3nc(NC(C)=O)sc3c2)ccn1", "growth": "99.9% (inactive)"}, {"compound": "Oc1c(Cl)cc(Cl)c2ccc(Cn3cc(-c4cc(C(F)(F)F)cc(C(F)(F)F)c4)nn3)nc12", "growth": "24.8% (inactive)"}, {"compound": "CN(CCOc1ccc(C#N)cc1)CCOc1ccc(C#N)cc1", "growth": "63.3% (inactive)"}, {"compound": "CCCc1cc(NC)nc(S(=O)(=O)CC)n1", "growth": "108% (inactive)"}, {"compound": "Cc1nn(-c2ccccc2)c(Oc2ccccn2)c1-c1nc2ccccc2s1", "growth": "80.9% (inactive)"}, {"compound": "CCN1C(=O)N(CC)C2C1NN=c1s/c(=C\\c3cccc([N+](=O)[O-])c3)c(=O)n12", "note": "(stereo not given)", "growth": "55.2% (inactive)"}, {"compound": "CCOC(=O)CSc1ncnc2c1c(-c1ccccc1)c(-c1ccccc1)n2-c1ccc(C)cc1", "growth": "49.4% (inactive)"}, {"compound": "CC(C)N1CCN(Cc2ccc3c(NNC(=O)c4ccccc4)nc4cc(F)ccc4n23)CC1", "growth": "49% (inactive)"}, {"compound": "COc1cc(CNC(=O)/C=C/C=C/c2ccc3c(c2)OCO3)ccc1OCc1cn(-c2ccc(C)c(C)c2)nn1", "growth": "-4.29% (active)"}, {"compound": "CC1(c2ccccc2O)NN=C(/N=C/c2cccc([N+](=O)[O-])c2)N1C(Cc1c[nH]c2ccccc12)C(=O)O", "note": "(stereo not given)", "growth": "81.2% (inactive)"}, {"compound": "O=C(CCc1nnc(Cn2cnc3nc[nH]c3c2=O)o1)c1nc2ncccc2[nH]1", "growth": "104% (inactive)"}, {"compound": "O=C(Cn1c2c(c3ccccc31)CCCC2)Nc1ccc(-c2nc3ccccc3s2)cc1", "growth": "89.6% (inactive)"}, {"compound": "COc1ccc(C2=Nc3c/c(=C\\c4c(O)[nH]c5ccc(Cl)cc45)ccc3=N2)cc1", "growth": "52.8% (inactive)"}, {"compound": "C=C(C)[C@@H]1CC[C@]2(C(=O)N3CCN(C)CC3)CC[C@]3(C)[C@H](CC[C@@H]4[C@@]5(C)CC(=C/c6ccncc6)/C(=N/O)C(C)(C)[C@@H]5CC[C@]43C)[C@@H]12", "growth": "56.7% (inactive)"}, {"compound": "CCOC(=O)c1c2c(n3ccc(C)cc13)C(=O)c1ccccc1C2=O", "growth": "87.8% (inactive)"}, {"compound": "COC(=O)c1c2c(c(C)[n+]([O-])c1C)C(=O)C=C(NCc1ccc(OC)cc1)C2=O", "growth": "-35.3% (active)"}, {"compound": "Cc1oc(-c2ccc(Cl)cc2)nc1/C=C/C(=O)c1ccccc1", "growth": "88.4% (inactive)"}, {"compound": "Cc1ccc(S(=O)(=O)N2CCCC2CO)cc1", "note": "(stereo not given)", "growth": "76.9% (inactive)"}, {"compound": "COC(=O)c1c2c(c(C)[n+]([O-])c1C)C(=O)C(NCc1ccc(Cl)cc1)=CC2=O", "growth": "107% (inactive)"}, {"compound": "O=C(Nc1ccc(NC(=O)c2cc(=O)[nH]c3ccccc23)cc1)Nc1cccc(C(F)(F)F)c1", "growth": "42.6% (inactive)"}, {"compound": "Cc1c(-c2nc3ccc(F)cc3c(=O)[nH]2)c2ccccc2n1C", "growth": "60.5% (inactive)"}, {"compound": "CCOC(=O)c1cn2ncnc(Oc3ccc(NC(=O)NC4CCCCC4)c(Cl)c3)c2c1C", "growth": "86.8% (inactive)"}, {"compound": "CC(C)(C)[Si](C)(C)O[C@H]1C(=O)C=CN2CC=C[C@@H]12", "growth": "93.9% [100 µM] (inactive)"}, {"compound": "CN1C(=O)/C(=C/c2ccc(C(=O)Nc3ncc(Cc4ccc(Cl)cc4)s3)cc2)SC1=S", "growth": "51.6% (inactive)"}, {"compound": "COc1ccc2[nH]cc(C(c3cc(F)cc(F)c3)c3c[nH]c4ccc(OC)cc34)c2c1", "growth": "54.3% (inactive)"}, {"compound": "COc1ccc2c(O)c(/C=C3\\N=Nc4ncccc43)oc2c1C[C@H]1CCNC[C@H]1F", "growth": "25.7% (inactive)"}, {"compound": "O=C(Cn1cc(CN2CCCCCC2)nn1)Nc1ccc2c(ccn2Cc2ccccc2)c1", "growth": "64% (inactive)"}, {"compound": "CC(O)c1cnc(/C=C2\\SC(=S)N(Cc3ccccc3)C2=O)s1", "note": "(stereo not given)", "growth": "43.7% (inactive)"}, {"compound": "O=C(CCCCC1CCSS1)Nc1ncnc2n[nH]c(-c3ccc(Oc4ccccc4)cc3)c12", "note": "(stereo not given)", "growth": "97.9% (inactive)"}, {"compound": "O=C1/C(=C/c2ccc(Cl)cc2)COc2ccc(O)c(O)c21", "growth": "-5.33% (active)"}, {"compound": "Cc1ccc(/C=C2\\CN(C(=O)OC(C)(C)C)C/C(=C\\c3ccc(C)cc3)C2=O)cc1", "growth": "84.1% (inactive)"}, {"compound": "N#Cc1c(-c2ccc(Cl)cc2)nc(SCC(=O)NC2=NN=C(c3ccccc3)CS2)[nH]c1=O", "growth": "58.2% (inactive)"}, {"compound": "O=CC1(C2(C=O)c3ccccc3-c3ccccc32)c2ccccc2-c2ccccc21", "growth": "-74.8% (active)"}, {"compound": "Fc1ccc2[nH]cc(-c3nonc3-c3c[nH]c4ccc(Br)cc34)c2c1", "growth": "22.4% (inactive)"}, {"compound": "O=C(O)/C(=C\\c1ccc(Cl)cc1)c1ccc(Cl)cc1", "growth": "67.7% (inactive)"}, {"compound": "Nc1nc2c([nH]1)c1[nH]c3ccccc3c1c1[nH]c3ccccc3c21", "growth": "-2.6% (active)"}, {"compound": "COC(=O)/C=C1/SC(=Nc2ccc(C)cc2)N(CCc2c[nH]c3ccc(O)cc23)C1=O", "growth": "53.7% (inactive)"}, {"compound": "O=C(CSc1nc2ccc([N+](=O)[O-])cc2[nH]1)Nc1ccc(F)cc1", "growth": "-6.84% (active)"}, {"compound": "CCCCOC(=O)OCc1cc(=O)c(O)co1", "growth": "107% (inactive)"}, {"compound": "Cn1ccnc1C(=O)C(=O)Nc1ccc(CC(=O)Nc2ccccc2)cc1", "growth": "103% (inactive)"}]}]}
